PubChem BioAssay AID1863 (Southern Research Specialized Biocontainment Screening …, 2009)
The whole screen tested about 300,000 compounds, of which about 480 (0.16%) were called active.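 The calls were made as follows: active = inhibition over 29.93%, a cutoff 3 SD above the screen mean, later confirmed by dose response; inconclusive = inhibition over 29.93% but no dose response follow-up; inactive = inhibition at most 29.93% or unconfirmed.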 Not all results are given here. Entries with a potency or affinity are not part of this list.

Assay: PhoP-dependent GFP reporter repression – Salmonella Typhimurium, primary screen (AID 1863);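 also: 0% = low Mg2+ inducing control and 100% = high Mg2+ repressing control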
Settings: S. Typhimurium PhoP-regulated promoter GFP reporter, 4 h; at 50 µM; stronger effect = higher value

SMILES | inhibition
O=C(/C=C/c1ccc([N+](=O)[O-])cc1)NCCc1ccccc1 | 6.48% (inactive)
O=c1cc(N2CCN(c3ccccc3F)CC2)[nH]c(=O)n1-c1ccc(Br)cc1 | -3.95% (inactive)
Cc1sc2ncnc(N/N=C/c3cccc(O)c3)c2c1C | -0.11% (inactive)
Cc1sc2ncnc(Nc3ccccc3)c2c1C | 8.39% (inactive)
C/C(=N\Nc1ncc(Cl)cc1Cl)c1ccccn1 | 9.66% (inactive)
Cc1sc2ncnc(N/N=C/c3ccc(O)cc3)c2c1C | 11.1% (inactive)
C=CCN(c1ccc(C(=O)NCCCn2ccnc2)cc1)S(C)(=O)=O | 0.81% (inactive)
Cc1ccc2c(=O)c(C(=O)c3ccc(F)cc3)cn(CC(=O)NCc3ccco3)c2n1 | -4.56% (inactive)
CCOC(=O)c1c(NC(=O)COC(=O)c2ccccn2)sc(C(=O)N(C)C)c1C | 2.57% (inactive)
C/C(=N\NC(=O)c1cc(Br)ccc1O)c1ccccn1 | 3.69% (inactive)
C/C(=N\NC(=O)c1ccccc1Cl)c1ccccn1 | 5.97% (inactive)
COc1ccc(CC(=S)NCCc2ccccc2)cc1 | -4.36% (inactive)
O=C(NC1CCCC1)C(c1ccccn1)N(Cc1ccc(F)cc1)C(=O)c1csnn1 (stereo not drawn) | 0.43% (inactive)
CCCCCCSc1cc(-c2nc3ccc(Cl)cn3c2NCCCC)ccc1OC | -3.84% (inactive)
COc1cc2ccc3c(CCN(C)C)cc(OC)c(OC)c3c2cc1OC | -2.35% (inactive)
CC(=O)Oc1ccc(OC(C)=O)c(SCCCCCCl)c1 | -1.06% (inactive)
CCCCn1nnnc1NCc1cc(OC)c(OC)cc1OC | 35.9% (inactive)
O=C(Nc1ccc(S(=O)(=O)N2CCc3ccccc3C2)cc1)C1CCCO1 (stereo not drawn) | 13.2% (inactive)
CCCCCn1c(CCNC(=O)c2cccs2)nc2ccccc21 | 11.2% (inactive)
COc1ccccc1C(=O)OCc1ccc2sc(C)nc2c1 | 5.75% (inactive)

SMILES | inhibition
C=CCNc1nc(Cl)nc(Nc2ccc([N+](=O)[O-])cc2)n1 | 13.8% (inactive)
CC(C)c1cc(=O)n2[nH]c(SCc3ccccc3Cl)nc2n1 | -7.54% (inactive)
CCCOc1ccc(C(=O)NCCC(=O)NCCCC(=O)O)cc1 | 8.01% (inactive)
CN(C)C/C(Cl)=C(\Cl)c1ccccc1 | 4.69% (inactive)
NC(=O)c1c(NC(=O)c2ccc([N+](=O)[O-])o2)sc2c1CCCC2 | -3.86% (inactive)
CN1CCc2c(sc(NC(=O)c3ccco3)c2C(N)=O)C1 | -4.37% (inactive)
CC(C)N1CCc2c(sc(NC(=O)c3ccc([N+](=O)[O-])o3)c2C(N)=O)C1 | 18% (inactive)
COC(=O)c1c(NC(=O)c2ccco2)sc2c1CCN(C(C)C)C2 | 3.8% (inactive)
CC(C)(C)c1ccc(C(=O)N2CCN(C(=O)c3ccco3)CC2)cc1 | 1.4% (inactive)
Cc1nn(-c2ccccc2)c(N2CCCC2)c1C=O | -1.38% (inactive)
O=S(=O)(c1ccccc1)c1nc(-c2ccco2)oc1NCCCn1ccnc1 | 5.16% (inactive)
CC(C)N(C(=O)COC(=O)[C@@H]1CC(O)CN1S(=O)(=O)c1ccc(C(C)(C)C)cc1)C(C)C (stereo partly drawn) | 0.76% (inactive)
CC(=O)C[C@H]1c2cc(C(F)(F)F)ccc2S(=O)(=O)N1c1ccc(N(C)C)cc1 | -9.83% (inactive)
Cc1c(N2C(=O)c3ccc(Br)cc3C2=O)c(=O)n(-c2ccccc2)n1C | 2.78% (inactive)
CCn1cc(C(=O)O)c(=O)c2cnc(N3CCN(C(=S)Nc4ccccc4)CC3)nc21 | 5.11% (inactive)
C=CCNC(=S)N1CCN(c2ncc3c(=O)c(C(=O)O)cn(CC)c3n2)CC1 | 14% (inactive)
CCCCCCn1cc(C(=O)O)c(=O)c2cc(F)c(N3CCN(C(=O)OCC)CC3)cc21 | 5.63% (inactive)
CCCCCCCCC(=O)N1CCN(c2cc3c(cc2F)c(=O)c(C(=O)O)cn3CC)CC1 | 1.94% (inactive)
CCOC(=O)c1cn(CC)c2cc(N3CCN(C)CC3)c(F)cc2c1=O | 0.76% (inactive)
CCCCCCCC(=O)N1CCN(c2cc3c(cc2F)c(=O)c(C(=O)O)cn3CC)CC1 | 9.66% (inactive)

SMILES | inhibition
O=C(N/N=C1\CC2CC=CC12)c1ccccc1Cl (stereo not drawn) | -4.57% (inactive)
CC1(C)C(=O)Nc2ccccc2N1C(=O)c1ccc([N+](=O)[O-])cc1 | 7.48% (inactive)
CCS(=O)(=O)N1CCCC(C(=O)NCC2CCCO2)C1 (stereo not drawn) | 9.13% (inactive)
COCCn1c(SCc2nnc(-c3ccccc3)o2)nc2sc3c(c2c1=O)CCC3 | 1.92% (inactive)
O=C(NCc1cccnc1)/C(=C/c1ccco1)NC(=O)c1ccccc1 | -2.07% (inactive)
CCOc1ccc(C(=O)OCC(=O)NCCCc2ccccc2)cc1 | -6.34% (inactive)
COCCN1C=C2C(=O)C(C)(OC(=O)C3CCCC3)C(=O)C(c3ccccc3)=C2C=C1CCCC(=O)OC (stereo not drawn) | 0.275% (inactive)
O=C(c1ccc(NS(=O)(=O)c2ccc3c(c2)OCCO3)cc1)N1CCCCC1 | -6.01% (inactive)
Cn1cc(S(=O)(=O)NC2CCCCC2)c(=O)n(C)c1=O | -6.38% (inactive)
Cc1cc(C)nc(/N=C(\N)N(Cc2ccccc2)Cc2ccccc2)n1 | -3.9% (inactive)
COc1ccc(/C=N/NS(=O)(=O)c2ccc(C)cc2)cc1OC(=O)c1ccccc1 | -3.56% (inactive)
CCCCCCn1cc(C(=O)O)c(=O)c2cc(F)c(N3CCN(C)CC3)cc21 | -2.32% (inactive)
O=C(O)c1cn(C2CC2)c2cc(N3CCN(S(=O)(=O)c4ccc5c(c4)OCCO5)CC3)c(F)cc2c1=O | 28.5% (inactive)
CCN(C(=O)COC(=O)c1ccc(C)c(S(=O)(=O)N2CCCCC2)c1)C1CCS(=O)(=O)C1 (stereo not drawn) | -0.22% (inactive)
CC(Oc1ccccc1)C(=O)N=C1SC2CS(=O)(=O)CC2N1c1cccc(F)c1 (stereo not drawn) | -0.94% (inactive)
COc1ccc(S(=O)(=O)N(C)c2ccc(C(=O)NCC3CCCO3)cc2)cc1 (stereo not drawn) | 15.5% (inactive)
CN(C)NC1CC(=O)N(c2ccccc2)C1=O (stereo not drawn) | -0.29% (inactive)
CCOP(=O)(OCC)C(C)(C)NC(=O)c1cc([N+](=O)[O-])cc([N+](=O)[O-])c1 | -1.13% (inactive)
